AHR act: activates the human aryl hydrocarbon receptor. P35869. AHR-responsive luciferase reporter cells, luminescence. activation, % at 5 µM. 2.5% of 320,000 active; in the data active = activation above about 47%
VLA-4 inh: inhibition in a human VLA-4 binding assay | P13612 | VLA-4 expressing cells, ligand binding flow cytometry | inhibition, % (about 7 µM as worked out from the volumes in the protocol) | 0.2% of 330,000 active | AID 2557; in the data active = inhibition above about 50%
Bfl-1 A1 inh: inhibitors of the anti-apoptotic protein A1, read as caspase activation | 0.066% of 330,000 active | caspase activation, % (test concentration not listed) | MEF A1-2A-BIM cells, Caspase-Glo 3/7 luminescence, 3 h; percent of clofoctol response, vehicle zero | AID 2462;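 active = over half of replicate activation scores above 10%, or exactly half above 10 with the replicate mean above 10; inconclusive = replicate mean below 10 yet half the replicates above 10; inactive = over half of replicates below 10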
Efflux pump mplx: blocks antifungal efflux pumps in multiplex yeast assay; inhibition, % at 10 µM; S. cerevisiae Candida pump triplex, Nile Red efflux; 0.44% of 330,000 active; AID 485275;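 active = plate passing quality check with inhibition over a set limit, or well fluorescence over plate mean plus 4 SD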;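 also: Nile Red retained in pooled yeast measured as flow cytometry median fluorescence; higher means more Nile Red kept so more efflux inhibition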
Mot1-301 SUMO: blocks SUMOylation pathway, rescuing yeast Mot1-301 growth. S. cerevisiae Mot1-301 growth rescue, ATP luminescence, 38.5C; percent above DMSO median, 100 means doubled. growth rescue, % at 18.8 µM. 1% of 320,000 active;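 active = every valid replicate shows activation above 250% relative to neutral control wells; inactive = the rest, any valid replicate at or below 250%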
ALR H2O2 inh: inhibitors of human sulfhydryl oxidase ALR; purified ALR, DTT oxidation, H2O2 HRP-luminol luminescence; 3.8% of 290,000 active; inhibition, % (test concentration not listed); AID 485317; P55789;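 active = mean replicate inhibition above about 79%, with every replicate also reaching it, limit read from the data; inconclusive = only one of the two criteria met; inactive = mean below limit and not every replicate reaching it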
Target sequence (P55789 whole entry, looked up): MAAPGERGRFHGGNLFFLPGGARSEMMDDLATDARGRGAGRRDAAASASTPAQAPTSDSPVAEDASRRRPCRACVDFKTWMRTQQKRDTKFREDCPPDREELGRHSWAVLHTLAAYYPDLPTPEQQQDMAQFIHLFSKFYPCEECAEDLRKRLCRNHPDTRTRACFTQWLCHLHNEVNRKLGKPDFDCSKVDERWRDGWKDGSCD
AHR act cf: human AHR activation, confirmation. shares compounds with AHR act. human cells, AHR-responsive luciferase reporter, luminescence. activation, % at 9 µM. 87% of 2,300 active. AID 2845; in the data active = activation above about 49%;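 also: HepG2 hepatoma cells carrying a DRE-driven firefly luciferase reporter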
PXR act counter: PXR activation, counter-screen for AHR activators; shares compounds with AHR act; cell-based PXR reporter, luciferase luminescence; activation, % at 11.6 µM; 88% of 2,300 active; AID 434939; in the data active = activation above about 11%;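 also: human hepatoma DPX-2 cells expressing full-length human PXR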
Large screens that a line does not name were inactive (follow-up assays come after a bar, where shown). Sampled rows, rich in hits. Any-hit rate of the full collection: about 7.2%.

CCC(C)Oc1cc(-c2ccnc(Nc3cccc(Cl)c3)n2)ccn1 (centres undefined)	AHR act 114 | AHR act cf 72 | PXR act counter 31
Cc1ccc(S(=O)(=O)Nc2cc(S(=O)(=O)N3CCOCC3)ccc2NCC2CCCO2)cc1 (centres undefined)	none
COCCN(Cc1cc2c(C)cc(C)cc2nc1Cl)C(=O)c1ccccc1F	none (no result: ALR H2O2 inh)
Cc1c(NC(=S)NC(=O)c2ccc(Cl)cc2)c(=O)n(-c2ccccc2)n1C	none
Cc1cc2oc(C(=O)NCc3ccncc3)c(C)c2cc1C	AHR act 89 | AHR act cf 50 | PXR act counter 28
C=CCOc1c(Br)cc(/C=N/NC(N)=O)cc1OC	AHR act 89 | AHR act cf 112 | PXR act counter 25
Cc1n(-c2ccccc2)c2ccc(Cl)cc2[n+]1CCO	none
O=C1[C@H]2[C@@H](C(=O)N1c1cccc3ccccc13)C1(C(=O)c3ccccc3C1=O)N1CCC[C@@H]21	none (no result: ALR H2O2 inh)
c1ccc(OCc2nc3ccccc3s2)cc1	none
c1ccc(-c2nc(NCCCn3ccnc3)c3ccccc3n2)cc1	AHR act 82 | AHR act cf 89 | PXR act counter 76
CCc1ccc(C(=O)CN(C#N)c2nc(C)cc(C)n2)cc1	AHR act 85 | AHR act cf 63 | PXR act counter 19
NC(=O)c1cc2ccccc2o/c1=N\NC(=O)c1ccncc1	AHR act 127 | AHR act cf 137 | PXR act counter 15
Cc1ccc(OCC(=O)NC2CCCCCC2)cc1C	none
O=C(CCc1nc(-c2ccccc2)no1)NC1CCCCCC1	none (no result: Bfl-1 A1 inh, Mot1-301 SUMO, ALR H2O2 inh)
O=C1c2ccccc2C(=O)c2c1cccc2N(CCO)CCO	AHR act 131 | AHR act cf inactive | PXR act counter inactive
C=CC[N+](C)(C)C/C(Cl)=C(\Cl)c1ccccc1	none
Cc1nnsc1C(=O)N1CCCC(Nc2ccc(F)c(F)c2)C1 (centres undefined)	none
C=CCc1cc(C(=O)N2CCCCC2)ccc1O	none
C[C@@H](C(=O)NCc1c(F)cccc1Cl)N1C(=O)N2CCc3c([nH]c4ccccc34)[C@@]2(C)C1=O	none
COc1cccc(N=c2oc3ccccc3cc2-c2nc3ccccc3[nH]2)c1	AHR act 92.2 (no result: Mot1-301 SUMO) | AHR act cf 131.5 | PXR act counter 23.1
Cc1ccccc1-c1nc2ccccc2o1	none
CC(=O)Nc1nc(=S)n(-c2ccccc2)[nH]1	ALR H2O2 inh inconclusive (no result: Bfl-1 A1 inh)
Cn1cc(-c2nc3ccccc3[nH]2)c2ccccc21	AHR act 138 | AHR act cf 122 | PXR act counter 64
N/C(=N\OC(=O)c1ccc(Cl)cc1[N+](=O)[O-])c1ccccn1	AHR act 146 (no result: ALR H2O2 inh) | AHR act cf 53 | PXR act counter 13
O=C(N/N=C/c1ccccc1O)NC12CC3CC(CC(C3)C1)C2	none
C=CCSc1nnc2nc3[nH]c4c(C)cccc4c3nn12	AHR act 105 | AHR act cf 143 | PXR act counter 38
CN(C)S(=O)(=O)c1cccc(NC(=O)COC(=O)c2cc3ccccc3oc2=O)c1	none
CC(=O)Nc1ccc(S(=O)(=O)NC(C)c2ccncc2)cc1 (centres undefined)	none
CCOc1ccc2[nH]c3c(NCCOC)ncnc3c2c1	AHR act 85 | AHR act cf 116 | PXR act counter 39
Brc1c(-c2ccc3c(c2)OCO3)nc2ncccn12	AHR act 101 | AHR act cf 116 | PXR act counter 22
CC(C)CC(=O)c1c[nH]c(C(=O)NCc2cccs2)c1	none
Cc1cc(C)n(CC(=O)c2ccccc2)c(=O)c1C#N	AHR act 100 | AHR act cf 105 | PXR act counter 22
CCn1cnc2cc(NCc3nc4ccccc4n3C)ccc21	AHR act 93.1 | AHR act cf 65.3 | PXR act counter 83.3
COc1ccc(CNc2ncc(-c3ccc(F)cc3)n2C)cc1OC	none
O=c1[nH]c(Sc2ccc([N+](=O)[O-])cc2[N+](=O)[O-])nc2ccccc12	AHR act 88.4 | AHR act cf inactive | PXR act counter 26.4
CC(C)c1ccc(/C=N/Nc2cc(N3CCOCC3)nc(N3CCOCC3)n2)cc1	none
